In general, Inhibition refers to the drop in the measured response relative to a control, in per cent.

This passage reports Inhibition results from ChEMBL document CHEMBL4513146, “CO-ADD screening of Karazin Kharkiv National University (Ukraine) compounds”.

One assay has as its system Staphylococcus aureus. The conditions noted are these: Concentration 32 ug.mL-1;; ASSAY_TEST Inhibition of Bacterial Growth; detection method Absorption (OD600); MEDIA CAMHB; plate type 384well; NBS; CORNING #3640; time 18 hr.
In another assay the test system is Escherichia coli. The settings on record: Concentration 32 ug.mL-1;; ASSAY_TEST Inhibition of Bacterial Growth; detection method Absorption (OD600); MEDIA CAMHB; plate type 384well; NBS; CORNING #3640; time 18 hr.

Entries with a potency or affinity are not part of this list.

For `CC(C)NC(=O)CSc1nnc2c(=O)n(-c3ccccc3)ccn12`, the Inhibition in the assay with Staphylococcus aureus was -3.39%; in the assay with Escherichia coli, 1.35%.
For `CCCN(C)c1nccn2c(=O)n(CC(=O)Nc3ccc(Br)cc3)nc12`, in that order: 8.04% and -5.88%.
With `N#Cc1ccccc1NC(=O)Cn1nc2c(Oc3ccccc3)nccn2c1=O`, the Inhibition in the assay with Staphylococcus aureus was 8.21%; in the assay with Escherichia coli, 1.56%.
For `Cc1nnc2ccc(S(=O)(=O)N(Cc3cccc(F)c3)c3cccc(F)c3)cn12`, in that order: -4.62% and -13.2%.
For `COC(=O)c1sccc1NC(=O)Cn1nc2c(Oc3ccc(C)cc3)nc3ccccc3n2c1=O`, in that order: 6.43% and 0.18%.
In the case of `Cc1cc2nn(CC(=O)Nc3ccc(Cl)cc3)c(=O)n2c(Nc2ccc(F)c(C)c2)n1`, the Inhibition with Staphylococcus aureus is recorded as 4.83%; in the assay with Escherichia coli, -2.12%.
For `Cn1c(=O)c2sccc2n2c(=O)n(CCOc3ccccc3)nc12`, in that order: -2.74% and -12.23%.
Turning to `Cc1cccc(Sc2nccn3c(=O)n(CC(=O)N4CCN(c5ccccc5)CC4)nc23)c1`, the Inhibition is 12.14% in the assay on Staphylococcus aureus and -10.39% in the assay on Escherichia coli.
The like results for `Cc1ccc(-c2ccc3nn(Cc4ccc(F)cc4Cl)c(=O)n3n2)cc1C` were, in that order, 8.63% and -0.58%.
The like results for `Cc1ccc(Sc2nccn3c(=O)n(CC(=O)Nc4ccc(C)c(Cl)c4)nc23)c(C)c1` were, in that order, 6.61% and -6.53%.
The like results for `C=Cc1ccc(CSc2nnc3c(=O)n(-c4ccc(Br)cc4)ccn23)cc1` were, in that order, 2.47% and -8.25%.
As for `O=C(Cn1nc2c(Sc3cccc(F)c3)nccn2c1=O)N1CCN(c2ccccc2)CC1`, the Inhibition was 1.07% in the assay with Staphylococcus aureus and 1.18% with Escherichia coli.
For `Cc1ccc(Cl)cc1NC(=O)Cn1c(=O)c2nnc(C(C)C)n2c2ccccc21`, in that order: 2.92% and -2.02%.
For `COC(=O)c1ccccc1NC(=O)CSc1nc2ccccc2n2c(C(C)C)nnc12`, in that order: 10.06% and -3.26%.
For `Cc1cc(C)cc(Oc2nc3ccccc3n3c(=O)n(CC(=O)Nc4ccc5c(c4)OCO5)nc23)c1`, in that order: 0.02% and -5.83%.
As to `Cc1ccc(NC(=O)Cn2nc3c(SCc4ccc(Cl)cc4)nccn3c2=O)cc1F`, the Inhibition in the assay on Staphylococcus aureus came to 5.52%; in the assay with Escherichia coli, 0.08%.
Consider `C=Cc1ccc(CN(c2ccc(F)cc2)S(=O)(=O)c2ccc3nnc(C)n3c2)cc1`, for which the Inhibition with Staphylococcus aureus was -1.19%; in the assay on Escherichia coli it was -7.93%.
For `COc1ccc(-c2cc3c4nn(CC(=O)Nc5c(C)cccc5C)c(=O)n4ccn3n2)cc1`, in that order: 3.68% and -1.14%.
The like results for `CCOc1ccc(-n2ccn3c(SCC(=O)Nc4cc(Cl)ccc4OC)nnc3c2=O)cc1` were, in that order, 6.02% and 1.04%.
For `Cc1ccc(NC(=O)Cn2nc3ccc(SC4CCCCC4)nn3c2=O)cc1`, in that order: -13.21% and -13.34%.
As to `O=C(Cn1nc2c(SC3CCCCC3)nccn2c1=O)Nc1ccc(Cl)cc1F`, the Inhibition in the assay on Staphylococcus aureus is 4.94%; in the assay on Escherichia coli it was -2.75%.
The like results for `Cc1nnc2ccc(S(=O)(=O)N(Cc3cc(F)cc(F)c3)c3ccc(F)cc3)cn12` were, in that order, 1.57% and -3.09%.
For `COc1ccc(OC)c(NC(=O)Cn2nc3ccc(SCc4ccc(Cl)cc4)nn3c2=O)c1`, the values for the Inhibition in the assay with Staphylococcus aureus and in the assay with Escherichia coli were -2.6% and -8.88%, respectively.
The like results for `CCOc1ccc(-n2ccn3c(SCC(=O)NCc4ccccc4Cl)nnc3c2=O)cc1` were, in that order, 3.68% and -5.16%.
For `CC(C)c1nnc2c(=O)n(CC(=O)Nc3ccc(F)cc3)c3ccccc3n12`, in that order: 20.52% and 5.44%.
For `Cc1ccc(-n2ccn3c(SC(C)C(=O)Nc4ccc5c(c4)OCCO5)nnc3c2=O)cc1C` (centres undefined), in that order: 12.06% and -2.85%.
For the molecule `O=S(=O)(c1cccn2cnnc12)N(Cc1ccc(F)cc1)c1ccc(F)cc1`, the results for the Inhibition with Staphylococcus aureus and in the assay on Escherichia coli were 8.29% and -3.31%, respectively.
For `O=C(Cn1nc2c(N3CCOCC3)nccn2c1=O)NCc1ccc(C(F)(F)F)cc1`, in that order: 3.92% and -9.55%.
For `COc1ccc(NC(=O)Cn2nc3ccc(-c4ccccc4)nn3c2=O)cc1`, in that order: 6.57% and -0.4%.
On to `CCOc1ccc(NC(=O)Cn2nc3c(Oc4ccc(C)cc4)nccn3c2=O)cc1`, for which the values for the Inhibition in the assay on Staphylococcus aureus and in the assay with Escherichia coli were 5.72% and -4.41%, respectively.
As to `CCc1ccccc1NC(=O)Cn1nc2cc(C)nc(Nc3ccc(F)c(C)c3)n2c1=O`, the results for the Inhibition in the assay with Staphylococcus aureus and in the assay on Escherichia coli were -15.94% and -1.7%, respectively.
For `Cc1cc(C)cc(N(Cc2cc(C)ccc2C)S(=O)(=O)c2cccn3c(C)nnc23)c1`, in that order: 6.88% and -2.32%.
The like results for `COC(=O)c1ccc(NC(=O)CSc2nnc3ccc(C(=O)Nc4cccc(F)c4)cn23)cc1` were, in that order, 19.46% and -0.45%.
The like results for `Cc1cc(C)cc(Nc2nc(C)cc3nn(CC(=O)NCc4ccco4)c(=O)n23)c1` were, in that order, 4.89% and -6.71%.
With `Cc1nnc2c(S(=O)(=O)N(Cc3ccccc3F)c3ccc(C(C)C)cc3)cccn12`, the Inhibition is given as 11.33% in the assay on Staphylococcus aureus and -2.7% in the assay with Escherichia coli.
The like results for `CCOc1ccc(C(=O)CSc2nnc3c(=O)n(-c4ccc(F)cc4)ccn23)cc1` were, in that order, 23.03% and 1.42%.
The like results for `Cc1cc2nn(CC(=O)Nc3ccccc3)c(=O)n2c(Nc2ccc(C)c(F)c2)n1` were, in that order, 8.29% and -1.41%.
